A number with no mark means an inactive call. Records with an inconclusive call do not appear. Entries that show only a call come without a potency. Activity calls are given as the source filed them. Unless noted, the call rests on the fitted dose curve; in most records, active means well fitted curve in the direction sought with a large enough effect; inconclusive means small, poorly fitted or top-dose-only effect, or another doubt; inactive means no such curve, though single readings can be large; an effect the other way counts as inactive or inconclusive.
Legend:
[1] = test system: JEG-3; assay: Primary qHTS to identify gynecologic anti-cancer compounds using libraries of approved drugs and bioactive compounds (AID 1345084); settings: Gynecologic cancer cell panel viability, ATPlite luminescence, 48 h; series mostly up to 57.5 µM; further: nearly all actives have a fitted effect of over 55% in size; further: potency means the concentration at half of the fitted maximal effect
In short: (§1)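 Five-concentration response, 48 h; readout is ATP-driven luciferase luminescence.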

[2] = test system: OV90; assay: as above; settings: Gynecologic cancer cell panel viability, ATPlite luminescence, 48 h; series mostly up to 57.5 µM
In short: as §1

[3] = test system: PA-1; assay: as above; settings: Gynecologic cancer cell panel viability, ATPlite luminescence, 48 h; series mostly up to 57.5 µM
In short: as §1

[4] = test system: SKOV3; assay: as above; settings: Gynecologic cancer cell panel viability, ATPlite luminescence, 48 h; series mostly up to 57.5 µM
In short: as §1

[5] = test system: Tov-21-G; assay: as above; settings: Gynecologic cancer cell panel viability, ATPlite luminescence, 48 h; series mostly up to 57.5 µM
In short: as §1

[6] = test system: Tov112D; assay: as above; settings: Gynecologic cancer cell panel viability, ATPlite luminescence, 48 h; series mostly up to 57.5 µM
In short: as §1

[7] = Drug repurposing screens with cells derived from glioblastoma tumor samples (AID 1345199); settings: GBM patient neurospheres viability, ATP luminescence, 48 h; further: nearly all actives have a fitted effect of over 40% in size; further: potency means the concentration at half of the fitted maximal effect
In short: (§2)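 Four patient lines of CD133+ GBM neurospheres were screened at several concentrations; hits were retested in those lines plus three slower-growing GBM lines, using 48-hour treatment and ATP-based viability.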

[8] = test system: astro; assay: as above; settings: viability, ATP luminescence, 48 h; series mostly up to 45.9 µM
In short: as §2

[9] = qHTS assay for small molecule activators of the human pregnane X receptor (PXR) signaling pathway (AID 720659; call rule not given here)
[10] = target: Nuclear receptor subfamily 1 group I member 2 (Rattus norvegicus) (UniProt Q9R1A7); assay: qHTS assay for small molecule activators of the rat pregnane X receptor (rPXR) signaling pathway (AID 651751; call rule not given here); settings: rPXR reporter cells, luciferase (One-Glo), 24 h
[11] = at 45.9 µM (top of the series), tumour line B
[12] = at 45.9 µM (top of the series), tumour line D
[13] = at 46.1 µM (top of the series), tumour line C
[14] = at 46 µM (top of the series), tumour line A
[15] = at 20 µM (top of the series), tumour line C
[16] = at 21.2 µM (top of the series), tumour line B
[17] = at 21.2 µM (top of the series), tumour line D

Nuclear receptor subfamily 1 group I member 2 (Rattus norvegicus), sequence (Q9R1A7 whole entry, looked up): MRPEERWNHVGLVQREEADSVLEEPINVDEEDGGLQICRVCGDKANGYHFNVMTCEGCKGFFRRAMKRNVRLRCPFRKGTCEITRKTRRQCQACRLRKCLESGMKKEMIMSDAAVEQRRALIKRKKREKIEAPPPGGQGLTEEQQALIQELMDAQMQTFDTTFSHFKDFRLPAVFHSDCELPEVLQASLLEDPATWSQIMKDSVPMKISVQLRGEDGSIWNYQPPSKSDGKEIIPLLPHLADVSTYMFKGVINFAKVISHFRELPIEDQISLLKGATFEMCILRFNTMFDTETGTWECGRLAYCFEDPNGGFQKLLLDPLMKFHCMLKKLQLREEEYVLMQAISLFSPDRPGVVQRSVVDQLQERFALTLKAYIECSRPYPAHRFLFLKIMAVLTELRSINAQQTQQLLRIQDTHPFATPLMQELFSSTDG

Compound: CCCNC(C)C(=O)Nc1ccccc1C (stereo not drawn)
- Potency [1]: inactive
- Potency [2]: inactive
- Potency [3]: inactive
- Potency [4]: inactive
- Potency [5]: inactive
- Potency [6]: inactive
- activity, negative = cell killing [7, 11]: -20%
- activity, negative = cell killing [7, 12]: -8.5%
- activity, negative = cell killing [7, 13]: -15.8%
- Potency [8]: inactive

Compound: NC(Cc1ccc(Cl)cc1)C(=O)O (stereo not drawn)
- activity change, negative = cytotoxicity [1]: 1.83% [at 0.462 µM]
- activity change, negative = cytotoxicity [2]: -16.1% [at 0.462 µM]
- activity change, negative = cytotoxicity [3]: -4.76% [at 0.462 µM]
- activity change, negative = cytotoxicity [4]: 0.0141% [at 0.462 µM]
- activity change, negative = cytotoxicity [5]: 11.9% [at 0.462 µM]
- activity change, negative = cytotoxicity [6]: 2.14% [at 0.462 µM]
- activity, negative = cell killing [7, 11]: -4.29%
- activity, negative = cell killing [7, 12]: -0.449%
- activity, negative = cell killing [7, 14]: -31.7%
- activity, negative = cell killing [7, 13]: 0.887%
- Potency [8]: inactive

Compound: O=C(CCNNC(=O)c1ccncc1)NCc1ccccc1
- Potency [1]: inactive
- Potency [2]: inactive
- Potency [3]: inactive
- Potency [4]: inactive
- Potency [5]: inactive
- Potency [6]: inactive
- activity, negative = cell killing [7, 11]: -4.66%
- activity, negative = cell killing [7, 12]: -5.12%
- activity, negative = cell killing [7, 14]: -24.8%
- activity, negative = cell killing [7, 13]: 1.75%
- Potency [8]: inactive

Compound: CCn1ccnc1CC1COc2ccccc2O1 (stereo not drawn)
- Potency [1]: inactive
- Potency [2]: inactive
- Potency [3]: inactive
- Potency [4]: inactive
- Potency [5]: inactive
- Potency [6]: inactive
- activity, negative = cell killing [7, 11]: -17.6%
- activity, negative = cell killing [7, 12]: -4.46%
- activity, negative = cell killing [7, 13]: -8.32%
- Potency [8]: inactive

Compound: COc1ccc(CCN(C)CCCC(C#N)(c2cc(OC)c(OC)c(OC)c2)C(C)C)cc1OC (stereo not drawn)
- Potency [1]: inactive
- Potency [2]: inactive
- Potency [4]: inactive
- Potency [5]: inactive
- Potency [6]: inactive
- activity, negative = cell killing [7, 11]: -13.5%
- activity, negative = cell killing [7, 13]: -13.9%
- Potency ([7]; tumour line A): 14.1 µM (active)
- Potency [8]: inactive

Compound: CN/C(=C\[N+](=O)[O-])NCCSCc1ccc(CN(C)C)o1
- Potency [1]: inactive
- Potency [2]: 14.1 µM (active)
- Potency [3]: inactive
- Potency [6]: inactive
- activity, negative = cell killing [7, 13]: -1.34%

Compound: CCOC(=O)C1=C(C)NC(C)=C(C(=O)OC)C1c1cccc(Cl)c1Cl (stereo not drawn)
- Potency [1]: inactive
- Potency [2]: inactive
- Potency [3]: inactive
- Potency [4]: inactive
- Potency [5]: inactive
- Potency [6]: inactive
- activity, negative = cell killing [7, 11]: -16.5%
- Potency ([7]; tumour line A): 12.6 µM (active)
- Potency [8]: inactive

Compound: COc1ccc2c(c1OC)C(=O)O[C@@H]2[C@H]1c2c(cc3c(c2OC)OCO3)CCN1C
- Potency [1]: inactive
- Potency [2]: inactive
- Potency [3]: inactive
- Potency [5]: inactive
- Potency [6]: inactive
- activity, negative = cell killing [7, 11]: -11.4%
- activity, negative = cell killing [7, 12]: -14.1%
- activity, negative = cell killing [7, 13]: 1.26%

Compound: CCN1CCC[C@H]1CNC(=O)c1c(O)c(Cl)cc(Cl)c1OC
- Potency [1]: inactive
- Potency [2]: inactive
- Potency [3]: inactive
- Potency [5]: inactive
- Potency [6]: inactive
- activity, negative = cell killing [7, 11]: -11.9%
- activity, negative = cell killing [7, 12]: 3.21%
- activity, negative = cell killing [7, 13]: 9.16%
- Potency [8]: inactive

Compound: CCN(CC)CC(=O)Nc1c(C)cccc1C
- Potency [1]: inactive
- Potency [2]: inactive
- Potency [3]: inactive
- Potency [4]: inactive
- Potency [5]: inactive
- Potency [6]: inactive
- activity, negative = cell killing [7, 11]: -12.8%
- activity, negative = cell killing [7, 14]: 16.4%
- activity, negative = cell killing [7, 13]: -29.2%
- Potency [8]: inactive

Compound: CCN1CCc2nc(N)oc2CC1
- Potency [1]: inactive
- Potency [2]: inactive
- Potency [3]: inactive
- Potency [5]: inactive
- Potency [6]: inactive
- activity, negative = cell killing [7, 11]: -14.6%
- activity, negative = cell killing [7, 12]: -6.92%
- activity, negative = cell killing [7, 13]: -18.3%
- Potency [8]: inactive

Compound: Cc1nc2ccccn2c(=O)c1CCN1CCC(C(=O)c2ccc(F)cc2)CC1
- Potency [1]: inactive
- Potency [2]: inactive
- Potency [3]: inactive
- Potency [5]: inactive
- Potency [6]: inactive
- activity, negative = cell killing [7, 11]: -22.2%
- Potency ([7]; tumour line A): 6.31 µM (active)

Compound: COC(=O)C1=C(C)NC(C)=C(C(=O)OC(C)(C)CN(C)CCC(c2ccccc2)c2ccccc2)C1c1cccc([N+](=O)[O-])c1 (stereo not drawn)
- Potency [1]: inactive
- Potency [2]: inactive
- Potency [3]: inactive
- Potency [5]: inactive
- Potency [6]: inactive
- Potency ([7]; tumour line A): 2 µM (active)
- Potency ([7]; tumour line C): 5.8 µM (active)
- Potency ([7]; tumour line D): 5.01 µM (active)

Compound: COc1cc(Cc2cnc(N)nc2N)cc(OC)c1OC
- Potency [1]: inactive
- Potency [2]: inactive
- Potency [3]: inactive
- Potency [5]: inactive
- Potency [6]: inactive
- activity, negative = cell killing [7, 11]: 10.7%
- activity, negative = cell killing [7, 12]: -9.7%
- activity, negative = cell killing [7, 13]: -10.9%
- Potency [8]: inactive
- outcome [9]: inactive

Compound: CCN(CC)CCNC(=O)c1cc(S(C)(=O)=O)ccc1OC
- Potency [1]: inactive
- Potency [2]: inactive
- Potency [3]: inactive
- Potency [4]: inactive
- Potency [5]: inactive
- Potency [6]: inactive
- activity, negative = cell killing [7, 15]: -10.9%
- activity, negative = cell killing [7, 16]: -7.73%
- activity, negative = cell killing [7, 17]: -4.2%
- Potency [8]: inactive

Compound: COC(=O)[C@H]1[C@H]2C[C@@H]3c4[nH]c5cc(OC)ccc5c4CCN3C[C@H]2C[C@@H](OC(=O)c2cc(OC)c(OC)c(OC)c2)[C@@H]1OC
- Potency [1]: inactive
- Potency [2]: inactive
- Potency [3]: inactive
- Potency [4]: inactive
- Potency [5]: inactive
- Potency [6]: inactive
- activity, negative = cell killing [7, 11]: -27.8%
- Potency ([7]; tumour line A): 5.01 µM (active)
- Potency [8]: inactive

Compound: CC(=O)Nc1nnc(S(N)(=O)=O)s1
- Potency [1]: inactive
- Potency [2]: inactive
- Potency [3]: inactive
- Potency [5]: inactive
- Potency [6]: inactive
- activity, negative = cell killing [7, 11]: -5.69%
- activity, negative = cell killing [7, 12]: 0.278%
- activity, negative = cell killing [7, 14]: 1.18%
- activity, negative = cell killing [7, 13]: -27.5%
- Potency [8]: inactive
- max response [10]: 0.356%
- outcome [9]: inactive

Compound: CCn1nc(C(=O)O)c(=O)c2cc3c(cc21)OCO3
- Potency [1]: inactive
- Potency [2]: inactive
- Potency [3]: inactive
- Potency [5]: inactive
- Potency [6]: inactive
- activity, negative = cell killing [7, 15]: -1.32%
- activity, negative = cell killing [7, 16]: -10.1%
- activity, negative = cell killing [7, 17]: -5.8%
- activity, negative = cell killing ([7]; at 21.3 µM (top of the series), tumour line A): -22.7%
- Potency [8]: inactive

Compound: O=c1[nH]c(=O)n([C@H]2C[C@H](O)[C@@H](CO)O2)cc1Br
- Potency [1]: inactive
- Potency [2]: inactive
- Potency [3]: inactive
- Potency [4]: inactive
- Potency [5]: inactive
- Potency [6]: inactive
- activity, negative = cell killing [7, 11]: -18.1%
- activity, negative = cell killing [7, 12]: 7.04%
- activity, negative = cell killing [7, 13]: -12.6%
- Potency [8]: inactive
- outcome [9]: inactive
